Assay results: the supplement of paper PMC10849652
Of roughly 7,900 targets only a part is listed; those with a hit were picked by preference. About 0.6% of all pairs of compound and target were hits. Values without a mark were called inactive.

How the values were obtained:
Assay in all cases: log2 fold change, soluble protein after heating vs DMSO (PISA); higher = thermal stabilisation; K562 cells, 10 uM, 30 min; active = over 0.2 and 3.5 SD of the protein, either way, in both replicates (recomputed)
[1] = compound: COC1=CC=C(C=C1)CN2C=CC3=C2C=C(C=C3)C(=O)NO
Outline: (§1)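 K562 cells (2×10^6 cells/mL) were treated with 10 μM compound for 30 min, and aliquots were heated for 3 min over 48°C-58°C. Pooled aliquots were extracted in PBS with 0.5% NP-40 at 4°C, and the supernatant after 21,000xg for 90 min was measured by TMTpro 16plex LC-MS/MS with channel sums equalised. Reported thermal stability, relative to control samples and from duplicates, is a log2 fold change.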

filanesib = compound: CON(C)C(=O)N1N=C(c2cc(F)ccc2F)S[C@@]1(CCCN)c1ccccc1 [filanesib]
Outline: as §1

zotarolimus = compound: CO[C@H]1C[C@@H]2CC[C@@H](C)[C@@](O)(O2)C(=O)C(=O)N2CCCC[C@H]2C(=O)O[C@H]([C@H](C)C[C@@H]2CC[C@H](n3cnnn3)[C@H](OC)C2)CC(=O)[C@H](C)/C=C(\C)[C@@H](O)[C@@H](OC)C(=O)[C@H](C)C[C@H](C)/C=C/C=C/C=C/1C [zotarolimus]
Outline: as §1

idasanutlin = compound: COc1cc(C(=O)O)ccc1NC(=O)[C@@H]1N[C@@H](CC(C)(C)C)[C@](C#N)(c2ccc(Cl)cc2F)[C@H]1c1cccc(Cl)c1F [idasanutlin]
Outline: as §1

alisertib = compound: COc1cc(Nc2ncc3c(n2)-c2ccc(Cl)cc2C(c2c(F)cccc2OC)=NC3)ccc1C(=O)O [alisertib]
Outline: as §1

[2] = compound: COc1cc2nc(-c3cc(F)ccc3O)nc(N[C@@H]3CNC[C@H]3C(C)(C)O)c2cc1OC
Outline: as §1

gefitinib = compound: COc1cc2ncnc(Nc3ccc(F)c(Cl)c3)c2cc1OCCCN1CCOCC1 [gefitinib]
Outline: as §1

[3] = compound: COc1cccc2cc(-c3nc([C@H]4CC[C@H](C(=O)O)CC4)n4ncnc(N)c34)[nH]c12
Outline: as §1

lapatinib = compound: CS(=O)(=O)CCNCc1ccc(-c2ccc3ncnc(Nc4ccc(OCc5cccc(F)c5)c(Cl)c4)c3c2)o1 [lapatinib]
Outline: as §1

pictilisib = compound: CS(=O)(=O)N1CCN(Cc2cc3nc(-c4cccc5[nH]ncc45)nc(N4CCOCC4)c3s2)CC1 [pictilisib]
Outline: as §1

Sequence of UniProt Q8IZE3 (Q8IZE3 whole entry, looked up): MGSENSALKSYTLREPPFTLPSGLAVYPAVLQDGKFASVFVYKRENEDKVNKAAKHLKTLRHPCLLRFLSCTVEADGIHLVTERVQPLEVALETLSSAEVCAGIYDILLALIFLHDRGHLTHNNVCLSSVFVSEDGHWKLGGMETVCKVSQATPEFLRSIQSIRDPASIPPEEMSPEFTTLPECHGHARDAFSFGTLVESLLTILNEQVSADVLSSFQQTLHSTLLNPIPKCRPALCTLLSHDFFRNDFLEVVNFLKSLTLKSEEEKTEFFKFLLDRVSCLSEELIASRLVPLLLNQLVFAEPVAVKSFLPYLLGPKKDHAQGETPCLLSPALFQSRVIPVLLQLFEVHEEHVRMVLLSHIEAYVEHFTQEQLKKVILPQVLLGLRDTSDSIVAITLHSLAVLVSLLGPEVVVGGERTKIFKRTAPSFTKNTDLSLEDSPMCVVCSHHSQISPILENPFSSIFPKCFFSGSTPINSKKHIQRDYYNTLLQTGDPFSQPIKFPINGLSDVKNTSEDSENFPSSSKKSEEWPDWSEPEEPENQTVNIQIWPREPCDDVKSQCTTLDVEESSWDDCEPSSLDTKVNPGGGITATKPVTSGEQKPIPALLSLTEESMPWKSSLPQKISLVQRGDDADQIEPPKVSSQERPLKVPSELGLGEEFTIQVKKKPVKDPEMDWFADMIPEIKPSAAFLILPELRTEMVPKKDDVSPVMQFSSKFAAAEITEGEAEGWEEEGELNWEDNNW
Sequence of UniProt Q5PRF9 (Q5PRF9 whole entry, looked up): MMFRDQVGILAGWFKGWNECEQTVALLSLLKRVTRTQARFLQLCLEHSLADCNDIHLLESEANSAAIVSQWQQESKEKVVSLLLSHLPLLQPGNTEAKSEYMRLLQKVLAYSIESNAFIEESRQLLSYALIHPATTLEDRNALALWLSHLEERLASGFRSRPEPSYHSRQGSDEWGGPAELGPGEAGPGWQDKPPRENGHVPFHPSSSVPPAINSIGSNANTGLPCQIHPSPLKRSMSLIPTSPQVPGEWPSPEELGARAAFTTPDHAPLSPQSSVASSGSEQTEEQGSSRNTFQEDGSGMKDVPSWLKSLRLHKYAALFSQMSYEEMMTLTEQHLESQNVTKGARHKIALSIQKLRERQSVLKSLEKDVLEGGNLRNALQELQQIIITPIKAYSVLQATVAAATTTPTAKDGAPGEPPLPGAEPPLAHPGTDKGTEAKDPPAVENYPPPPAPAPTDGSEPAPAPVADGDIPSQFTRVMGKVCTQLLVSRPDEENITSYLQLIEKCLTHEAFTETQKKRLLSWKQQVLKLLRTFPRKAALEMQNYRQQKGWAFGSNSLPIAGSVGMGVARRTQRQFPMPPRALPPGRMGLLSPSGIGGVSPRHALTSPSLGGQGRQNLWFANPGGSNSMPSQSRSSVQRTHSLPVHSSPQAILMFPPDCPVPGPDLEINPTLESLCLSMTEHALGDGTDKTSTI
Sequence of UniProt Q9Y3L5 (Q9Y3L5 whole entry, looked up): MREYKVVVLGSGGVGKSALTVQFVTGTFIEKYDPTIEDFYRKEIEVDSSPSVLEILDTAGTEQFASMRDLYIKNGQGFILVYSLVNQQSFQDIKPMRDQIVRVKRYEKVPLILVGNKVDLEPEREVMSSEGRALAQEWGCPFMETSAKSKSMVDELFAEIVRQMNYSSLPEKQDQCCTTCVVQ
Sequence of UniProt Q96NL6 (Q96NL6 whole entry, looked up): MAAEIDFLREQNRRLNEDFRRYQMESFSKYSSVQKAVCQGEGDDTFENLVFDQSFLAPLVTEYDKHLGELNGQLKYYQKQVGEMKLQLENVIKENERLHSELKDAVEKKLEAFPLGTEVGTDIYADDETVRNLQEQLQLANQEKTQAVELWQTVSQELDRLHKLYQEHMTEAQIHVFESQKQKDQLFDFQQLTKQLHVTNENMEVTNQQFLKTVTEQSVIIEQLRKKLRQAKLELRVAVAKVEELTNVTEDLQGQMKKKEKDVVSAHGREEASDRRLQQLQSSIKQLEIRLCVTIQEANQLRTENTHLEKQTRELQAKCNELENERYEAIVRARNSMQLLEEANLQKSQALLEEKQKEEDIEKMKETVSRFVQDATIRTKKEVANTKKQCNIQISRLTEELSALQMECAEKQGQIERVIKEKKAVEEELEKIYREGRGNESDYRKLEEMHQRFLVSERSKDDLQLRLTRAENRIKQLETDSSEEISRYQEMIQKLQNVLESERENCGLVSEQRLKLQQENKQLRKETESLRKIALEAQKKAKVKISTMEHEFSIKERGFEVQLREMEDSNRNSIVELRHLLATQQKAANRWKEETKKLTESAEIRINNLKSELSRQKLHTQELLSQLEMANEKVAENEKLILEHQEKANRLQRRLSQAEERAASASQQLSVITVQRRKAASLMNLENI
Sequence of UniProt A1X283 (A1X283 whole entry, looked up): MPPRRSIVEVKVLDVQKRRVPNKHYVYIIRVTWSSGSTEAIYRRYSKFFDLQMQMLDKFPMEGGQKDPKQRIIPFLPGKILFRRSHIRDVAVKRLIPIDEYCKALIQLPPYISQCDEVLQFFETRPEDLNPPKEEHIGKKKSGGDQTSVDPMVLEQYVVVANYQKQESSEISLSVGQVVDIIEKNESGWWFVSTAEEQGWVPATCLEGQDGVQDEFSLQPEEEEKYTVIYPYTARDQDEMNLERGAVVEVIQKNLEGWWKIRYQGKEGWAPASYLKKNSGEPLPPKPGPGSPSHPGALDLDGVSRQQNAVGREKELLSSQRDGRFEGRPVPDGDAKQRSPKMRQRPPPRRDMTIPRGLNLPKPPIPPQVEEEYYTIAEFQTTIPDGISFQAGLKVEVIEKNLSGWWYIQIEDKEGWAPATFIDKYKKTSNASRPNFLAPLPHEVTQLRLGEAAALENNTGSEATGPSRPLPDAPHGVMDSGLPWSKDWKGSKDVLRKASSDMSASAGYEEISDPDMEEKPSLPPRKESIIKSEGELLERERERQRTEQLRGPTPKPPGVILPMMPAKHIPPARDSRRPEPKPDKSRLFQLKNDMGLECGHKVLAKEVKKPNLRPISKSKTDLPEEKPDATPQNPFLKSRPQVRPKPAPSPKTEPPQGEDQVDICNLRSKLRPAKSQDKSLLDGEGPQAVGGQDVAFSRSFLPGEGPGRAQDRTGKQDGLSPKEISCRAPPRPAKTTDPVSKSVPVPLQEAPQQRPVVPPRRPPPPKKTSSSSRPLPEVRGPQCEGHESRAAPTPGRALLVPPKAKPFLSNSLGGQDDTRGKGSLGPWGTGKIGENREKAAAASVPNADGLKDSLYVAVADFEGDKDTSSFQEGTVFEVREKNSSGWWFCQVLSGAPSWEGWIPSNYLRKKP
Sequence of UniProt Q9GZR1 (Q9GZR1 whole entry, looked up): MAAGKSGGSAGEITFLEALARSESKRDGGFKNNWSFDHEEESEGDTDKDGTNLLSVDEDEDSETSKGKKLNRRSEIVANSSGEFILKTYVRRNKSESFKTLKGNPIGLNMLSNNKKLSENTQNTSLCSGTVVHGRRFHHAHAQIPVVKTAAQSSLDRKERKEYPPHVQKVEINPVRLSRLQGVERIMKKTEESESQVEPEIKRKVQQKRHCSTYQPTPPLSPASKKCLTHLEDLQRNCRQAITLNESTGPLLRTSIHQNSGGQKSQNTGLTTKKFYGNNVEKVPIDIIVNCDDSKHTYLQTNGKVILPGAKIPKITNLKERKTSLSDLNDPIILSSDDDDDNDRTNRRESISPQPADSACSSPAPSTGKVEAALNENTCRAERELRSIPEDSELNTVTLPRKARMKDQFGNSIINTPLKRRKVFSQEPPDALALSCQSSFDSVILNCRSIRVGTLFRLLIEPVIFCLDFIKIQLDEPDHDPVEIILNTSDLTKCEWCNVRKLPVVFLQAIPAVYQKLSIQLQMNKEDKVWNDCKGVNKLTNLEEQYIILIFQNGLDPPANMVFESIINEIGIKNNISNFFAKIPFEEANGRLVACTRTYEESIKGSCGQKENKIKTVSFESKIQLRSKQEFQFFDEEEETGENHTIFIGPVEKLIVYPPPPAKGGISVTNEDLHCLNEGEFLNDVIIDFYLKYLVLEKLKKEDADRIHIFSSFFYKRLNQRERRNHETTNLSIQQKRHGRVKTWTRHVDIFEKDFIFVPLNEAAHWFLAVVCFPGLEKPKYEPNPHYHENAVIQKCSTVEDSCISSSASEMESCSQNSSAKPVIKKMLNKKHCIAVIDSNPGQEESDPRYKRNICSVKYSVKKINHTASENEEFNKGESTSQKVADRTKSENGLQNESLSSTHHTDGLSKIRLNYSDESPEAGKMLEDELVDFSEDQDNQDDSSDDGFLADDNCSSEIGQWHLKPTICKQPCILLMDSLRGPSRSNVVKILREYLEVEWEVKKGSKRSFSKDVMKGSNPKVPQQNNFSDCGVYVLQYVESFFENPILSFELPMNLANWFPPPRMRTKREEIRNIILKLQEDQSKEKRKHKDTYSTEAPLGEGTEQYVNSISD
Sequence of UniProt O95716 (O95716 whole entry, looked up): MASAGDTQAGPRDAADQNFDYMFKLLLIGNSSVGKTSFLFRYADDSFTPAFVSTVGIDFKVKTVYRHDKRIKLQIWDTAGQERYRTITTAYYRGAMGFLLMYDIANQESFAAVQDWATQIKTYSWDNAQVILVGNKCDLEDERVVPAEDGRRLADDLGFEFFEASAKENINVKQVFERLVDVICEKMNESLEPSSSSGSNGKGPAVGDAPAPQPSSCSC
Sequence of UniProt O15127 (O15127 whole entry, looked up): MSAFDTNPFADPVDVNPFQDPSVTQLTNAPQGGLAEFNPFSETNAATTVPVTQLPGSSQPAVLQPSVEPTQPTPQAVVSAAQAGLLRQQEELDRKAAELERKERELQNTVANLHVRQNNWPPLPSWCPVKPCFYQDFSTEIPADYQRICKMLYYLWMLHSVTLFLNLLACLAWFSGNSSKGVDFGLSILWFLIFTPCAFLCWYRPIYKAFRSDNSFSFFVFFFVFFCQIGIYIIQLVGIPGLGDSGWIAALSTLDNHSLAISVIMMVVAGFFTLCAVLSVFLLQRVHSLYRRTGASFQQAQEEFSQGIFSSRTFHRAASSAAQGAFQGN

Row | Target | log2 fold change [1] | log2 fold change (filanesib) | log2 fold change (zotarolimus) | log2 fold change (idasanutlin) | log2 fold change (alisertib) | log2 fold change [2] | log2 fold change (gefitinib) | log2 fold change [3] | log2 fold change (lapatinib) | log2 fold change (pictilisib)
1 | SENP6 (UniProt Q9GZR1) | 0.029 | 0.115 | -0.077 | 0.088 | -0.016 | 0.016 | 0.028 | 0.039 | 0.066 | 0.076
2 | RBM22 (UniProt Q9NW64) | -0.105 | 0.096 | 0 | 0.056 | -0.002 | 0.021 | -0.058 | 0.083 | 0.036 | -0.031
3 | RAC1 (UniProt P63000) | 0.474 (active) | -0.118 | 0.044 | 0.003 | -0.066 | 0.02 | 0.039 | 0.006 | 0.004 | -0.094
4 | SEPTIN5 (UniProt G3XAH0) |  | -0.044 | 0.045 | 0.027 | 0.003 | 0.011 | -0.057 | 0.036 | 0.094 | 0.051
5 | RALGPS2 (UniProt Q86X27) | 0.246 |  | 0.038 | -0.062 | 0.109 |  |  | 0.132 |  | 0.165
6 | SCAMP2 (UniProt O15127) |  | 0.036 | 0.171 | -0.1 | -0.087 | -0.035 | 0.036 | 0.042 | 0.009 | 0.199
7 | SCLT1 (UniProt Q96NL6) | 0.433 (active) | -0.063 | 0.079 |  | -0.205 |  | -0.022 | 0.046 |  | 0.185
8 | RICTOR isoform 3 (UniProt Q6R327) |  | -0.028 |  | -0.066 |  | 0.003 | 0.059 |  | 0.186 | -0.062
9 | RNF185 (UniProt Q96GF1) |  |  | 0.117 | -0.143 | -0.145 | -0.175 | 0.007 | -0.016 | -0.111 | 0.076
10 | SCYL3 isoform 2 (UniProt Q8IZE3) | 0.017 |  | 0.008 | -0.117 | 0.063 | 0.039 | 0.063 | 0.032 | -0.084 | 0.018
11 | SEMG2 (UniProt Q02383) |  | -0.002 | -0.021 | -0.135 | 0.005 |  | -0.008 | 0.063 |  | -0.021
12 | RAB3D (UniProt O95716) |  |  | -0.08 | 0.026 | 0.007 | 0.002 | 0.243 | -0.07 | 0.002 | -0.153
13 | SAMD4B (UniProt Q5PRF9) | 0.075 | 0.139 | 0.072 |  |  | 0.14 | 0.146 |  | -0.036 | -0.044
14 | RPS6KA5 (UniProt O75582) | -0.276 |  |  |  | -0.076 | -0.185 |  | 0.131 | 0.057 | 
15 | RAP2C (UniProt Q9Y3L5) |  | -0.011 | -0.031 | 0.008 | -0.073 | 0.016 | -0.01 | 0.031 | 0.1 | -0.799 (active)
16 | SH3PXD2B (UniProt A1X283) |  | -0.06 | -0.003 | -0.174 | -0.02 |  | 0.149 | -0.037 |  | 0.162
17 | SERINC1 (UniProt Q9NRX5) | 0.073 | -0.146 |  | 0.233 | 0.073 | -0.208 | -0.266 | -0.167 | -0.227 | 
18 | RRP36 (UniProt Q96EU6) |  | 0.372 | -0.054 | 0.203 | -0.217 | 0.01 | -0.042 | -0.268 | 0.088 | -0.181
19 | RPS3 (UniProt E9PJN9) |  |  |  |  |  |  |  |  |  | 0.129
